69 compounds from ChEMBL document CHEMBL4513216, “Probing the Open Global Health Chemical Diversity Library for Multistage-Active Starting Points for Next-Generation Antimalarials” (ACS Infect Dis, 2020) can be followed below.

In all, about 68,000 compounds went through this assay and about 2,700 (4%) showed an effect of 50% or more. Shown is part of a subset that was picked to be rich in strong results.

For this experiment, the system named is Plasmodium berghei. Put plainly: Screen against P. berghei liver stage (PbLuc), transformed with Luciferase, at 2uM. It counts as functional, HepG2. The settings on record: tested at 2 uM.
Turning to `Cc1sc(-c2ccco2)nc1C(=O)N(CC1CCOC1)C1CC1` (centres undefined), the INHIBITION is reported as -33.43%.

Regarding `CC(C)CC(O)C1CCN(C(=O)c2ccc(C(C)C)[nH]c2=O)CC1` (centres undefined), the INHIBITION is given as -25.72%.

As to `COc1ccc(C[C@H]2CN(Cc3ccoc3)CC[C@H]2OC)cc1`, the INHIBITION is 10.71%.

Turning to `Cc1n[nH]c(C2CN(CC(=O)NCc3cccs3)CCO2)n1` (centres undefined), the INHIBITION is given as 34.42%.

With `Cc1n[nH]c(=O)c2c(NC(=O)CN3CCC(C)CC3)oc(C)c12`, the INHIBITION is reported as 26.2%.

For `CC1CN(CC(=O)NC2CCOCC2)CCN1Cc1nccn1C` (centres undefined), the INHIBITION is listed as -0.99%.

In the case of `O=C(c1cccc2c1OCCO2)N1CCCCC1Cn1cccn1` (centres undefined), the INHIBITION is -46.81%.

For `COCCN1CCO[C@H]2CCN(C(=O)c3cccs3)CC[C@@H]21`, the INHIBITION stood at 34.19%.

For the compound `NC(=O)NC(=O)CCSCc1coc(-c2cccc(Cl)c2)n1`, the INHIBITION amounted to 16.25%.

Turning to `CCCc1nc(CN2CCN(C(C)c3nc(C4CC4)no3)CC2)no1` (centres undefined), the INHIBITION is on record as 50.18%.

Consider `O=C(NCC1CC1)C1CN(C(=O)c2ccco2)CC12CCOCC2` (centres undefined), for which the INHIBITION amounted to 14.39%.

Take `Clc1ccc(C2(CNC3=NCCN3)CCCCC2)cc1`: the INHIBITION stood at 35.46%.

Regarding `Cc1cnc(NC(=O)c2ccc(-n3ncc(C#N)c3N)cc2)s1`, the INHIBITION was found to be -50.69%.

Take `Cn1cnc(S(=O)(=O)NCC2(O)CCOc3ccccc32)c1` (centres undefined): the INHIBITION was 45.19%.

With `Cc1ncc(-c2ccnc(SCCN(C)C)n2)c(-c2ccco2)n1`, the INHIBITION was 8.77%.

Consider `Cn1cccc(NC(=O)N2CCC(COCc3ccccc3)C2)c1=O` (centres undefined), for which the INHIBITION came out at -5.79%.

As for `NCc1ccc(Oc2ccc(F)c(F)c2)cc1C(F)(F)F`, the INHIBITION is 30.1%.

Take `CS(=O)(=O)c1cccc(C(=O)NCCCN2CCc3ccccc3C2)c1`: the INHIBITION is given as 5.59%.

As to `Cc1nc(C)c(CN2CCOC(Cc3ccccc3Cl)C2)nc1C` (centres undefined), the INHIBITION came to 63.37%.

In the case of `O=C(Nc1cccc(CNCc2cccs2)c1)C1CCCC1`, the INHIBITION was -5.15%.

`CN1CCN(c2ncc3c(=O)n(Cc4ccco4)ccc3n2)CC1`: the INHIBITION is recorded as 59.01%.

Take `CC(C)(C)CN1Cc2cc3c(cc2NCCC1=O)OCO3`: the INHIBITION was -15.54%.

Regarding `O=C([C@H]1C[C@H]2OCC[C@H]2N(C(=O)c2cnccn2)C1)N1CCCCO1`, the INHIBITION came to -1.69%.

`CC(C)c1nnc(NC(=O)CCC(=O)NCC2CCCO2)s1` (centres undefined): the INHIBITION came out at 4.39%.

With `CN1CCN(CC(NCc2ccc(F)c(F)c2)c2ccccc2)CC1` (centres undefined), the INHIBITION is recorded as 12.57%.

Regarding `Cc1cc(CN2CCN(C(=O)CCc3ccco3)CC2)on1`, the INHIBITION is listed as 19.91%.

Regarding `O=C(NCc1ccc(Cl)s1)NCc1nnc2n1CCCCC2`, the INHIBITION is given as 15.28%.

Take `CN(CCc1ccncc1)C(=O)c1sccc1OC(F)F`: the INHIBITION is on record as -120.22%.

Take `N#Cc1cc(F)ccc1Cn1cncn1`: the INHIBITION is -14.79%.

As for `CN(C1CCN(c2ccccn2)CC1)S(=O)(=O)c1cccc(F)c1`, the INHIBITION is 15.38%.

For the compound `O=C(NCc1ccccn1)NCC(c1ccco1)N1CCCCC1` (centres undefined), the INHIBITION is -18.65%.

On to `CNc1nnc(CCn2nc(C)c(Br)c2C)s1`, for which the INHIBITION is given as 6.05%.

As to `CN1CCCN(S(=O)(=O)c2cccc(C(=O)N3CCCCCC3)c2)CC1`, the INHIBITION amounted to 54.75%.

With `c1cc(CN2CCCN(c3ccc4cc[nH]c4n3)CC2)ccn1`, the INHIBITION came to 45.82%.

As to `O=C(C1CC1)N1CCC[C@]2(C[C@@H](OCc3ccncc3)CO2)C1`, the INHIBITION was 2.4%.

In the case of `COCCN1CCN(Cc2cnc(C)nc2)CC1`, the INHIBITION is on record as 17.8%.

As for `CN(C)Cc1nc2c(o1)CN(S(=O)(=O)c1cccs1)C2`, the INHIBITION worked out at -0.45%.

For `Cc1cnn(CC(C)NCC(=O)Nc2ccc(Cl)cn2)c1` (centres undefined), the INHIBITION was 42.11%.

As to `Cn1cc(C(=O)N2CCCN(C3Cc4ccccc4C3)CC2)cn1`, the INHIBITION turned out to be 55.66%.

For the compound `O=C(NCc1cccnc1)c1nc2c(s1)CCCN2C(=O)C1CC1`, the INHIBITION turned out to be 26.76%.

Regarding `O=C1NCCCCC1NC(=O)N1CCCc2ccccc21` (centres undefined), the INHIBITION is recorded as 12.66%.

Regarding `O=C(CCn1cccn1)N1CCC(C2CCN(c3ncccn3)CC2)C1` (centres undefined), the INHIBITION is reported as 52.08%.

Take `CCOCCC(=O)Nc1cccc(Cl)c1COC`: the INHIBITION worked out at 1.06%.

Turning to `Cc1ccc(CN2CC3(CCN(C(=O)C4CC4)CC3)CC2C(=O)O)o1` (centres undefined), the INHIBITION stood at 15.46%.

Regarding `CC(C)NS(=O)(=O)c1cc(C(=O)O)cc(-c2ccc(CN(C)C)cc2)c1`, the INHIBITION was determined as 15.42%.

For the compound `NC(=O)CN1CCCC1c1ccccc1Br` (centres undefined), the INHIBITION is listed as -43.18%.

Turning to `CCN(Cc1ccncc1)CC1(O)CCN(C(=O)c2cnn(C)c2)C1` (centres undefined), the INHIBITION came out at 52.82%.

In the case of `COCCC(=O)N1CC[C@@H]2O[C@@H](C)C[C@H]2C1`, the INHIBITION was 22.01%.

`COc1ccc(C(O)CN2CC(n3nc(C)cc3C)C2)cc1` (centres undefined): the INHIBITION is listed as -1.02%.

With `CN(C)C(=O)CN1CCN(c2ncccn2)[C@@H]2CS(=O)(=O)C[C@@H]21`, the INHIBITION is given as 58.69%.

Take `CC(=O)N(C)C1CCN(C(=O)NCC(C)Cc2cccs2)CC1` (centres undefined): the INHIBITION came out at 60.9%.

In the case of `O=C(Nc1cc(CSCCO)ccn1)c1ccc(Cl)o1`, the INHIBITION is -32.88%.

On to `COc1cccc(-c2noc3c2CN(c2ncnc4c2CCC4)CC3)c1`, for which the INHIBITION was determined as 62.51%.

Take `COc1cccc(CN2CCCC3(CCN(C(=O)[C@H]4CCCO4)C3)C2)c1` (some centres undefined): the INHIBITION is 21.89%.

As for `Cn1cc(CN2CCCC3(COCCN(c4cccnc4)C3)C2)cn1` (centres undefined), the INHIBITION is listed as 18.15%.

In the case of `CCN1CCC2(COCc3c(C)nc(N(C)C)nc32)C1` (centres undefined), the INHIBITION is on record as 25.31%.

In the case of `Cc1nc(CN2CCCC(N(C)Cc3nc(CC(C)C)no3)C2)no1` (centres undefined), the INHIBITION was determined as 23.86%.

On to `N#Cc1c(Cl)nsc1NCc1cccnc1OCC(F)(F)F`, for which the INHIBITION is reported as 5.94%.

As for `Cc1nc(C)c(CN(C)C2CCN(C(=O)OC(C)(C)C)CC2)s1`, the INHIBITION is given as 73.62%.

As for `COCc1nc(CNc2cc(C)on2)cs1`, the INHIBITION is given as -65.51%.

Turning to `Cn1nc2c(cc1=O)CN(c1ncnc3ccsc13)CC2`, the INHIBITION is -37.96%.

As to `CC(C)C(=O)NCCNC(=O)C12CCC(=O)N1c1cc(Cl)ccc1S2` (centres undefined), the INHIBITION was found to be 79.21%.

With `CN(Cc1nccn1CC(F)(F)F)C(=O)c1ccc(F)c(F)c1`, the INHIBITION is listed as 32.57%.

Regarding `CCOC(=O)Cn1c(=O)nc(N)c2c(-c3ccc(OC)cc3)csc21`, the INHIBITION is recorded as 69.62%.

Consider `O=C(c1n[nH]c2c1CN(C1CCOCC1)CC2)N1CCCC1`, for which the INHIBITION worked out at 30.95%.

As to `CCc1cnc(N2CC[C@H]3[C@@H]2CCC(=O)N3CC2CCOCC2)nc1`, the INHIBITION is given as 8.37%.

`CNC(=O)[C@H]1C[C@H]2OCC[C@H]2N(CC2CCOCC2)C1`: the INHIBITION stood at -14.24%.

In the case of `CCOc1ncccc1NC(=O)N1CCCN(C(=O)OC)CC1`, the INHIBITION stood at 12.81%.

Take `Cc1nccn1C1CCCN(C(=O)c2ccc3c(c2)CCC3)C1` (centres undefined): the INHIBITION is -33.61%.
